The values that follow come from PubChem BioAssay AID1259389 (Center for Chemical Genomics, University of Michigan, 2018).

Among all 100,000 compounds or so, about 620 (0.62%) were called active. Rule for the calls: active = z-score of 3 or more in at least 2 runs; inactive = the rest. The list comes from a sample in which actives are over-represented; it also holds similar structures and randomly drawn compounds.

The experiment is described as follows: TAR RNA-Tat peptide displacers, HIV-1, primary screen, biochemical, FRET, FAM/TAMRA-labeled Tat (AID 1259389). Particulars: HIV-1 TAR RNA, Tat peptide displacement FRET; stronger effect = higher value.
Consider `O=C(Nc1nc2nc(-c3ccccc3)cc(=O)n2[nH]1)C1CC1`, for which the z-score is 2.82 (inactive).

Take `CSc1cccc(N2CC(c3nc4ccccc4n3CCN3CCOCC3)CC2=O)c1` (stereo unspecified): the z-score was 1.11 (inactive).

For the compound `Cn1cc(NC(=O)Nc2cccc(Cl)c2)c2ccccc2c1=O`, the z-score was -0.05 (inactive). As for `O=C1CCCC2=C1C(c1cccs1)N(C(=O)CCC(=O)N1CCOCC1)c1ccccc1N2` (stereo unspecified), the z-score was 0.78 (inactive). In the case of `Nc1cc(=O)nc(SCc2ccccc2)n1Cc1ccco1` it was 0.7 (inactive); in that of `O=S(=O)(c1ccc(C2Nc3ccc(Cl)cc3C3C=CCC32)cc1)N1CCOCC1` (stereo unspecified), -2.45 (inactive).

Take `Cc1cccc(Nc2nc(-c3ccccc3)cs2)n1`: the z-score is 1.14 (inactive). Consider `COc1cc(C)c(S(=O)(=O)N2CCc3cc4cc(C)ccc4nc32)cc1C`, for which the z-score was -1.52 (inactive). For the compound `COC(=O)c1ccc2c(=O)n3nc(Nc4ccc(F)c(F)c4)sc3nc2c1`, the z-score was -0.18 (inactive).

On to `CCCC1CNc2cc(C)ccc2O1` (stereo unspecified), for which the z-score was 2.06 (inactive).

Turning to `COc1cccc(-c2n[nH]c3c2C(c2cccs2)NC3=O)c1` (stereo unspecified), the z-score was 0.03 (inactive). In the case of `CCSc1ncc(CO)n1Cc1ccc(F)cc1` it was 0.78 (inactive); in that of `Cc1nc2nc(Cc3ccccc3)[nH]n2c(=O)c1C`, 2.84 (inactive). In the case of `CCN(c1cccc(C)c1)c1c(-c2ccc(C)c(C)c2)c(=O)c1=O`, the z-score was 1.19 (inactive).

Take `Cc1ccn2c(=O)c(C(=O)NCCCOC(C)C)c(O)nc2c1`: the z-score is 0.76 (inactive). In the case of `CCc1nc2nc(CSc3nc4ccc(NC(=O)c5ccco5)cc4s3)cc(=O)n2[nH]1` it was 4.94 (active); in that of `O=C(CSc1nnc(-c2cccnc2)n1-c1ccccc1)c1ccc(F)cc1`, 1.26 (inactive). As to `CN1C(C(=O)NCc2ccccc2)=CC(c2ccc3c(c2)OCO3)=NS1(=O)=O`, the z-score is 3.21 (active). For `CCNc1nc(Nc2ccc(Cl)cc2C)c2cnn(C)c2n1`, the z-score was 0.26 (inactive). Regarding `Cc1[nH]c2ccccc2c1C(=O)CN1CCN(C)CC1`, the z-score is 1.46 (inactive).

On to `CCCCn1c(C)c(C)c2c1ncn1nc(Cc3ccc(OC)cc3)nc21`, for which the z-score is 0.12 (inactive). Consider `Oc1ccc2ncccc2c1C(Nc1ccccn1)c1cccc(Br)c1` (stereo unspecified), for which the z-score is 10.7 (inactive).

Take `CNC(=O)c1c(NC(=O)CCSc2ccccc2)sc2c1CCC2`: the z-score is 0.4 (inactive).

With `COc1cc(NC(=O)NCC2CCCO2)cc2sc(NS(=O)(=O)c3ccccc3)nc12` (stereo unspecified), the z-score was 0.36 (inactive).

With `CCCSc1ncc(CO)n1Cc1ccccc1`, the z-score was 1.26 (inactive). On to `Cc1cccc(NC(=O)c2cc3c(s2)-c2ccccc2S(=O)(=O)C3)n1`, for which the z-score was 1.46 (inactive).
